This is a sample that favours compounds with a hit; in the whole collection about 2.4% have one here.
PREPL inhibitor – inhibitors of human prolyl oligopeptidase-like enzyme PREPL | inhibition, % at 5.96 µM | AID 2751 | Q4J6C6 | recombinant PREPL, fluorescence polarization activity-based probe | 0.68% of 320,000 active
PP5 inh – PP5 (human) phosphatase inhibition. P53041. purified PP5c, OMFP substrate fluorescence. inhibition, % at 6.7 µM. 0.18% of 320,000 active. AID 1987;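 active = inhibition above the campaign's mean inhibition across all tested compounds plus 3 SD, cut at about 9.5% in these data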
Rpn11 inh – Rpn11 (human) deubiquitinase inhibition. 0.59% of 360,000 active. inhibition, % at 20 µM. O00487. human 26S proteasome, Ub4-pepOG fluorescence polarization; 20S core pre-blocked with epoxomicin;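 active = inhibition at 20 µM, scaled to each plate's controls, above about 33%, limit read from the data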
NadD inh – inhibitors of Staphylococcus aureus NadD | 0.78% of 360,000 active | inhibition, % at 20 µM | AID 602399 | purified NadD enzyme, colorimetric absorbance read-out; in the data active = inhibition above about 26%
PP1 inh – counter-screen for PP5 inhibitors: inhibitors of human PP1-alpha | P62136 | purified PP1alpha, OMFP fluorescence | inhibition, % at 6.7 µM | 0.9% of 320,000 active | AID 2235;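 active = inhibition above the mean inhibition of all tested compounds plus 3 SD, computed separately for each screening campaign, cut at about 15% in these data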
PREPL inh cf – human PREPL inhibition, confirmation; shares compounds with PREPL inhibitor; recombinant PREPL, fluorescence polarization activity probe; inhibition, % at 5.96 µM; 67% of 2,000 active
Rpn11 confirm – confirmation of human proteasome Rpn11 inhibitors; shares compounds with Rpn11 inh; purified human 26S proteasome, Ub4-pepOG fluorescence polarization; proteasome pretreated with epoxomicin; inhibition, % at 20 µM; 29% of 1,900 active; AID 602318; in the data active = inhibition above about 40%
MMP-2 inh – blocks human MMP-2, flagging nonselective RPN11 hits; AID 602330; 4% of 1,900 active; inhibition, % at 20 µM; recombinant MMP-2, FRET peptide cleavage fluorescence; shares compounds with Rpn11 inh; in the data active = inhibition above about 40%;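 also: human MMP-2 activated beforehand with APMA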
Target sequence (P08253 whole entry, looked up): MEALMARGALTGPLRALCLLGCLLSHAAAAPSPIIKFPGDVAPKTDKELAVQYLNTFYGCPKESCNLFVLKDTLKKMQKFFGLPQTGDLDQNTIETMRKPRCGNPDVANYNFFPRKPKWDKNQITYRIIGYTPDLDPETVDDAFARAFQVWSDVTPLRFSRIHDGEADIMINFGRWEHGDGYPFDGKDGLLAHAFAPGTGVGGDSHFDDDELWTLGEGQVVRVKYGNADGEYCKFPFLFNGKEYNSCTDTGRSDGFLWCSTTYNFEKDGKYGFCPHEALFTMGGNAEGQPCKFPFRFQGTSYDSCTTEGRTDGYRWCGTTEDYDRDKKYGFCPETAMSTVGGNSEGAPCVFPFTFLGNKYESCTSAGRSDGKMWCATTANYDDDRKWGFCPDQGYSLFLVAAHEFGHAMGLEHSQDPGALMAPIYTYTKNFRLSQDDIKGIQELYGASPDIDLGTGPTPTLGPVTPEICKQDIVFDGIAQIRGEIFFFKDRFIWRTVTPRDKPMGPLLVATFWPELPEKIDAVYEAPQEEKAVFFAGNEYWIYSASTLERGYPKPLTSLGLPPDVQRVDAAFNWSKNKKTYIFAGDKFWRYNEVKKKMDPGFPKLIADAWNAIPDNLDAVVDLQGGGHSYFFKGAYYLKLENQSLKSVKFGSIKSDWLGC
Thrombin FP – thrombin (bovine) inhibition counter-screen | shares compounds with Rpn11 inh | 13% of 1,900 active | inhibition, % at 20 µM | bovine thrombin cleavage of Ub4-pepOG, fluorescence polarization;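 active = mean inhibition at least 40% at 20 µM, or signal 3 deviations below plate average, so some actives read negative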
NadD conf – confirmation of Staphylococcus aureus NadD inhibitors; shares compounds with NadD inh; purified S. aureus NadD, colorimetric enzyme assay; inhibition, % at 20 µM; 13% of 2,000 active; in the data active = inhibition mostly above about 42%, no sharp cut-off; inactive = mostly below about 42%
Numbers stand for hits; i = inactive; nt = no result shown. Rule as the data show it, unless noted: active = inhibition above about 43%; inactive = the rest.

SMILES | PREPL inhibitor | PP5 inh | Rpn11 inh | NadD inh | PP1 inh | PREPL inh cf | Rpn11 confirm | MMP-2 inh | Thrombin FP | others
Nc1nc(SCc2ccccc2Cl)nc2nc3c(cc12)CCCC3 | i | i | i | i | i | nt | nt | nt | nt
CCOc1ccc(CN2CCN(Cc3cccn3-c3ncccn3)CC2CCO)cc1 (stereo not drawn) | i | i | i | i | i | nt | nt | nt | nt
COc1cc(OC)cc(-c2c(Sc3ccccc3)c3cc(-c4ccc(SC)cc4)ccc3n2C)c1 | nt | nt | nt | i | nt | nt | nt | nt | nt
Cc1ccc(-c2csc(N3CCN(c4cc5c(cc4Cl)nc(-c4ccncc4)n5CCN4CCCCC4)CC3)n2)cc1 | 45 | i | i | 31 | i | i | nt | nt | nt | NadD conf=i
COC(=O)c1[nH]c2ccc(C)cc2c1NC(=O)CN1CCCc2ccccc21 | 49 | i | 66 | i | 17 | 48 | 48 | i | i
Cc1ccc2[nH]c(=O)c(CN(CCc3ccccc3)C(c3nnnn3Cc3ccco3)C(C)C)cc2c1 (stereo not drawn) | i | i | 57 | 54 | i | nt | i | i | i | NadD conf=56
Cc1ccc(-c2[nH]c3cc(C(=O)NCCCn4ccnc4)ccc3c(=O)c2O)cc1 | 55 | i | i | 54 | i | i | nt | nt | nt | NadD conf=i
Clc1cccc(-c2ccc(C3Nc4cccc5cccc(c45)N3)o2)c1 | 49 | nt | i | 52 | nt | 61 | nt | nt | nt
Cc1ccc(Nc2nnc(SC/C(O)=C(\C#N)c3nc4ccccc4[nH]3)s2)c(C)c1 | 49 | i | i | 56 | i | i | nt | nt | nt | NadD conf=61
Clc1ccc(C2Nc3cccc4cccc(c34)N2)c(Cl)c1 | nt | nt | i | i | nt | nt | nt | nt | nt
Nc1c(C(=O)NCc2ccco2)c2nc3ccccc3nc2n1CCc1ccc(F)cc1 | 53 | i | 43 | 38 | i | i | nt | nt | nt | NadD conf=i
COc1ccc(NC(=O)c2ccc(Cn3cc(Cl)cn3)cc2)cc1 | i | i | i | i | i | nt | nt | nt | nt
CC(C)(C)c1ccc(/C=N/NC(=S)NCc2ccccc2)cc1 | i | i | i | i | i | nt | nt | nt | nt
COC1=C/C(=C/c2c(N)n3nc(CC(=O)N4CCCC4)sc3nc2=O)C=CC1=O | i | i | 70 | i | i | nt | i | i | i
O=C(CCN1C(=O)/C(=C/c2cccs2)SC1=S)Nc1cccc(C(=O)O)c1 | i | i | 41.7 | i | i | nt | 47.0 | i | 51.3
CC(=Cc1ccccc1)C=C1SC(=S)N(CCCC(=O)Nc2ccc(C(=O)O)c(O)c2)C1=O | nt | nt | i | i | nt | nt | nt | nt | nt
COc1ccccc1-c1csc(-n2ncc(C#N)c2N)n1 | i | i | 92 | i | i | nt | 45 | 50 | i
N=C1/C(=C/c2ccc(OC(=O)c3ccco3)cc2)C(=O)N=C2SC=CN12 | i | i | i | i | i | nt | nt | nt | nt
CC(=O)Nc1c(S(=O)(=O)c2ccccc2)c2nc3ccccc3nc2n1Cc1ccccc1 | i | i | i | i | i | nt | nt | nt | nt
COc1cc(/C=N\NC(=O)C2COc3ccccc3O2)cc(OC)c1O (stereo not drawn) | i | i | i | i | i | nt | nt | nt | nt
O=[N+]([O-])c1cccc(/C=C/c2nc[nH]c2[N+](=O)[O-])c1 | 45 | i | i | i | i | i | nt | nt | nt
Cc1ccc(-n2c(=O)c3cc4c(=O)n(-c5ccc(C)c(C)c5)c(=O)c4c(C(=O)c4ccc(C(=O)O)cc4)c3c2=O)cc1C | i | i | 109 | 34 | i | nt | i | i | i | NadD conf=i
Oc1c(CN2CCCCC2)cc(COCc2ccccc2)c2cccnc12 | 56 | i | 76 | i | i | 84 | i | i | i
Oc1ccc(C2=Nn3c(nnc3-c3ccco3)SC2)cc1O | 44 | i | i | i | i | i | nt | nt | nt
COCCn1cnc2c1c(=O)n(Cc1ccc(C#N)cc1)c(=O)n2Cc1ccccc1 | i | i | i | i | i | nt | nt | nt | nt
SMILES | PREPL inhibitor | PP5 inh | Rpn11 inh | NadD inh | PP1 inh | PREPL inh cf | Rpn11 confirm | MMP-2 inh | Thrombin FP | others
Cc1cc(Br)cn2c(Cc3ccccc3)c(-c3ccccc3)nc12 | nt | nt | i | i | nt | nt | nt | nt | nt
COc1ccc(C)cc1Nc1n[n+](-c2ccccc2)c(-c2ccc(N(C)C)cc2)s1 | 61 | i | 60 | i | i | 69 | 75 | i | 127
O=C(Nc1ccc2nc(-c3ccco3)c(-c3ccco3)nc2c1)N1CCN(c2ccccn2)CC1 | 74 | i | i | 49 | i | i | nt | nt | nt | NadD conf=49
NCCCC[C@@H]1NC(=O)c2cc([N+](=O)[O-])cc(I)c2SC[C@@H](C(N)=O)NC(=O)[C@H](Cc2ccc(O)cc2)NC1=O | 54 | i | 44 | 42 | i | 49 | i | i | i | NadD conf=i
Cc1ccc2c3c(cccc13)-c1ccccc1C2=O | i | i | i | i | i | nt | nt | nt | nt
COCCn1c(SCc2nc3scc(-c4ccc(Cl)cc4)c3c(=O)[nH]2)nnc1-c1cccc(C)c1 | i | i | 50 | 33 | 16 | nt | i | i | i | NadD conf=i
O=C(C[C@H]1C[C@H](C(=O)N2CCCCC2)[C@@]2(CCc3ccccc3)c3[nH]c4ccc(Cl)cc4c3CCN2C1=O)NCCN1CCOCC1 | nt | nt | i | i | nt | nt | nt | nt | nt
CCOc1ccc(N2C(=O)/C(=C\c3ccc(O)c(OC)c3)S(=O)(=O)C2c2cccc([N+](=O)[O-])c2)cc1 (stereo not drawn) | i | i | 57 | 43 | i | nt | i | i | i | NadD conf=62
COc1ccc(Cc2nnc(SCC(=O)Nc3ccccc3C)n(N)c2=O)cc1 | i | i | i | i | i | nt | nt | nt | nt
CSc1ncccc1C(=O)OCC(=O)N(C)Cc1ccc(C)cc1 | nt | nt | i | i | nt | nt | nt | nt | nt
O=C(CCC(=O)OCC(=O)c1ccc(-c2ccccc2)cc1)Nc1cccc2cccnc12 | i | i | i | i | i | nt | nt | nt | nt
Cc1ccc(N=Cc2cccc(O)c2O)c(C)c1 | 55.6 | i | i | i | i | i | nt | nt | nt
O=S(=O)(Nc1ccc2c(c1)OCO2)c1ccccc1 | i | i | i | i | i | nt | nt | nt | nt
CCN(CC)CCCN=Cc1c(O)n(-c2c(C)cccc2C)c(=O)c2ccccc12 | i | i | i | i | i | nt | nt | nt | nt
O=C(Nc1ccc(N2CCN(C(=O)c3ccccc3)CC2)cc1)c1cc2ccccc2o1 | 45 | i | i | i | i | i | nt | nt | nt
CC(=O)c1c(O)c(C)c(O)c2c1OC1=Cc3c(c(C)nn3C)C(=O)C12C (stereo not drawn) | nt | nt | i | i | nt | nt | nt | nt | nt
CCCCN1CNC(=S)N(c2ccc(C(=O)OCC)cc2)C1 | i | i | i | i | i | nt | nt | nt | nt
O=S(=O)(Nc1nc2ccccc2nc1Nc1ccc2c(c1)OCO2)c1ccc(F)cc1 | i | i | 38 | i | i | nt | i | i | i
